A selection: hits, their analogues and other compounds. The true share with any hit is near 3.5%.
BoNT-A LC inh2: blocks Botulinum neurotoxin A light chain protease | multiplex microsphere protease substrate cleavage, flow cytometry | inhibition, % at 10 µM | hit rate 0.17% among 360,000 | AID 588499; also: plate controls were buffer without enzyme for full effect and enzyme alone for no effect
Anthrax LF prot: inhibitors of Bacillus anthracis lethal factor protease; multiplex microsphere protease cleavage assay, LF; hit rate 0.12% among 360,000; inhibition, % at 10 µM; AID 588501; P15917; also: plate controls were buffer without enzyme for full effect and enzyme alone for no effect
Target sequence (P15917 whole entry, looked up): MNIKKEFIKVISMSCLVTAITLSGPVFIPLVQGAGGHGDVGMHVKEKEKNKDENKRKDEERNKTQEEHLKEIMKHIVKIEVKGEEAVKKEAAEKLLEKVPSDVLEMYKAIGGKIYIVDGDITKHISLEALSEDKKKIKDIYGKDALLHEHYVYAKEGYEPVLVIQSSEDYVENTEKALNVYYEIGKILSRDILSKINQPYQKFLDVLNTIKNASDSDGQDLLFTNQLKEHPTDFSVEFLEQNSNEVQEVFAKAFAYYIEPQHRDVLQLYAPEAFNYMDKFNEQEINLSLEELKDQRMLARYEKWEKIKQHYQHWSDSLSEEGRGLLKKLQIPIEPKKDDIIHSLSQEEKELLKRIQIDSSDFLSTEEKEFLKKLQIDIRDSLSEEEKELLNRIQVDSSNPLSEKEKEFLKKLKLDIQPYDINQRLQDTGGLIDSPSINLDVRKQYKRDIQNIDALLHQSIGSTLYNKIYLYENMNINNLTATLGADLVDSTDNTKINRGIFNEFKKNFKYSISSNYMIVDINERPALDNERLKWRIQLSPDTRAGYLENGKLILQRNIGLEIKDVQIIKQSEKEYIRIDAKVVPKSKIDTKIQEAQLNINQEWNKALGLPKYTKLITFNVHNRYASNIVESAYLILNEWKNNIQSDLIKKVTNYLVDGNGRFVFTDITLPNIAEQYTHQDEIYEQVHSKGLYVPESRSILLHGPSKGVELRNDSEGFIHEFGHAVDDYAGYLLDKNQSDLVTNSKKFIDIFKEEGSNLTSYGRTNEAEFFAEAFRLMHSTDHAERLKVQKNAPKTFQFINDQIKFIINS
Autofluor counter: flagged as autofluorescent in microsphere protease counterscreen; compound autofluorescence counterscreen, microsphere flow cytometry; stronger effect = higher value; fluorescence intensity (test concentration not listed); hit rate 3.1% among 360,000; AID 624483; in the data active = fluorescence intensity above about 16000; inconclusive = no clear call, values can overlap the other calls
BoNT F protease: blocks Botulinum neurotoxin F light chain protease | Multiplex microsphere protease cleavage assay, flow cytometry | inhibition, % at 10 µM | hit rate 0.22% among 360,000; in the data active = inhibition above about 35%, passing the limit was not always enough; inconclusive = no clear call, values can overlap the other calls; also: plate controls were buffer without enzyme for full effect and enzyme alone for no effect
Active calls of the source: *; ? = inconclusive. Rule as the data show it, unless noted: active = inhibition above about 30%; inconclusive = no clear call, values can overlap the other calls; inactive = below that.

SMILES | BoNT-A LC inh2 | Anthrax LF prot | Autofluor counter | BoNT F protease
Cc1ccc(NC(=O)CSc2nc(NS(=O)(=O)c3ccc(C)cc3)cc(=O)[nH]2)cc1 | ? | -1.5 | 19078* | 3.7
CC(=O)c1ccc(NC2c3ncccc3C(=O)N2Cc2ccc(F)cc2)cc1 (stereo unspecified) | 5.2 | 1.3 | 21897* | 4.4
Cc1cc(NS(=O)(=O)c2ccc(NC(=O)COc3ccccc3Cl)cc2)no1 | -3.6 | -4.4 | 24447* | -8.8
N#Cc1ccccc1S(=O)(=O)NC(=O)[C@H]1O[C@@H](n2cnc3c(N)ncnc32)[C@H](O)[C@@H]1O | -0.7 | 4.2 | 4218 | -0.9
O=C(NCC1CCCO1)c1cc2n(n1)C(C(F)(F)F)CC(c1ccc(Br)cc1)N2 (stereo unspecified) | ? | 2.0 | 20177* | 0.7
O=C1CC(c2ccccc2)CC(O)=C1C=NC1CCCCCC1 (stereo unspecified) | 0.6 | -2.2 | 10019 | 2.6
CN(C)Cc1c(C(=O)N/N=C/c2ccncc2)nnn1-c1nonc1N | 2.2 | 12.6 | 3978 | 42.1*
CCN1CCN(c2nc3c(c(=O)[nH]c(=O)n3C)n2CCCSc2ncccn2)CC1 | -0.1 | -9.3 | 2506 | -12.8
O=C(Cc1cccs1)Nc1nc2c(s1)CCCC2 | -2.7 | -2.5 | 17280* | -6.4
COc1ccc(S(=O)(=O)NCCCCCC(=O)NCCCN2CCOCC2)cc1 | 3.3 | -1.7 | 20933* | 2.0
CC(=O)NC(c1ccc(F)c(F)c1)c1nc(-c2ccc3c(c2)OCO3)cs1 (stereo unspecified) | 0.1 | -2.7 | 3897 | 3.3
O=C(Nc1cccc2ncccc12)c1ccc(-c2ccc(Br)cc2)o1 | 6.0 | -20.4 | 20512* | 7.4
S=c1nc(-c2ccc(Cl)cc2)[nH][nH]1 | 2.5 | -16.3 | 3952 | ?
CC(=O)NC(c1cccc(F)c1)c1nc(-c2csc3ccccc23)cs1 (stereo unspecified) | 0.5 | -1.0 | 3752 | 4.9
Cc1cccc(NC(=O)c2ncn3c2C(=O)N[C@H](C)C3)c1 | 0.6 | -5.4 | 4167 | -2.7
CCN(CCO)c1ccc(NC(=S)Nc2cccc(S(=O)(=O)N(C)C)c2)cc1 | -1.3 | 1.1 | 3578 | -6.8
COc1ccc(CC(=O)N2CCN(c3cccc(C)c3C)CC2)cc1 | -3.3 | -3.6 | 4224 | 9.0
Cc1ccc(S(=O)(=O)N2C[C@H]3C(=O)C[C@@H]4C(=O)N(c5ccccc5)C(=O)[C@@H]4[C@@H]3C[C@H]2c2cccc(Cl)c2)cc1 | 0.0 | 1.2 | 5467 | -1.4
CSc1ccccc1-n1nnnc1SCc1ccccc1 | ? | -4.9 | 23954* | -6.9
CC1=C(C(=O)OCC2CCCO2)C(c2ccccc2)C2=C(CCCC2=O)N1 (stereo unspecified) | -0.3 | 2.1 | 4901 | -0.5
O=C(COc1ccc(S(=O)(=O)N2CCCCC2)cc1)NCc1cccnc1 | 2.4 | -1.5 | 22072* | 4.2
CC(=O)Nc1cncc(-c2cccc(S(C)(=O)=O)c2)n1 | -0.4 | -5.6 | 3903 | -0.3
CCOC(=O)COc1ccc(S(=O)(=O)Nc2cccc(SC)c2)cc1 | -2.6 | -0.4 | 21447* | -4.7
O=C(Nc1cccnc1Cl)c1cc(-c2cccc(O)c2)on1 | 0.6 | 0.0 | 5808 | 3.9
CCCn1c(N)c(N(CCOC)C(=O)CSc2cc(C)c3ccccc3n2)c(=O)[nH]c1=O | 0.4 | -7.3 | 3635 | -7.3
SMILES | BoNT-A LC inh2 | Anthrax LF prot | Autofluor counter | BoNT F protease
CC1=CC(=O)Nc2ccccc2S1 | 1.6 | -5.8 | 3140 | -4.9
CCOC(=O)c1cc(-c2ccc(C)cc2)n(CCC(=O)NCCN(C)C)c1C | 0.1 | -5.6 | 22889* | -2.1
CC1(C(=O)NCC2CCOCC2)Cc2c(-c3cccc(C(F)(F)F)c3)ccnc2O1 (stereo unspecified) | 0.3 | -3.9 | 2888 | -3.8
O=C(NCC1CCCO1)c1cccc(Br)c1 (stereo unspecified) | ? | 1.6 | 16290* | -1.6
CC(C)Cc1nc2oc3c(NCC4CCCO4)ncnc3c2c2c1CCC2 (stereo unspecified) | ? | 1.7 | 18869* | 2.8
CC(C)CN1C(=O)C(=O)N(CC(=O)NCCCc2ccccc2)C1=O | -0.1 | -1.1 | 3862 | 7.3
CCOc1ccc(CCN2C(=O)C(=O)N([C@@H](CC(C)C)CN3CCC[C@H]3CN3C(=O)C(=O)NC[C@@H]3CC(C)C)C[C@@H]2Cc2ccc(O)cc2)cc1 | -0.3 | -7.4 | 4454 | 7.1
CC1CC(C)CN(CCCNC(=O)c2ccc(CNS(=O)(=O)c3ccc(F)cc3)cc2)C1 (stereo unspecified) | 0.5 | -0.4 | 5714 | 3.9
CCOC(=O)[C@]12CCCC=C1N(Cc1ccc3c(c1)OCO3)C(=O)[C@H](CC(=O)N1CCN(C(=O)C3CC3)CC1)C2 | 0.1 | -1.2 | 5046 | 6.1
O=C(CSc1ncccn1)Nc1ccccc1 | ? | 2.8 | 20507* | 2.0
CCOc1ccc(S(=O)(=O)N/N=C2/CC(c3ccccc3)Oc3ccccc32)cc1 (stereo unspecified) | 7.8 | -6.5 | 19045* | 12.3
CC(/C=C/c1ccccc1)=N\Nc1nc(-c2ccccc2)cs1 | -2.7 | -3.4 | 24306* | -4.2
O=C(Cn1c(C(F)(F)F)nc2ccccc21)c1ccc(Cl)cc1 | 3.0 | 3.0 | 18546* | 2.4
COc1ccc(C(C)=O)cc1CSc1nnc(-c2ccccc2O)n1-c1ccccc1 | 0.9 | -1.6 | 19750* | -1.8
Cc1nn(CC(=O)N(C)C)c(=O)c2ccccc12 | 0.8 | 1.3 | 22253* | 1.2
CNC(=O)C[C@H]1C(=O)N(CCc2ccccc2)C[C@@H]1Cc1ccccc1 | -0.9 | -2.8 | 3880 | -2.5
O=C(CSCc1ccc(F)cc1)N1CCN(c2ccccc2)CC1 | -4.8 | -1.1 | 23909* | -3.3
O=C(O)c1ccc(-n2nnnc2SCc2ccccc2)cc1 | -0.2 | 4.0 | 9113 | -1.0
CCOc1ccccc1Nc1nc(N)nc(CSc2nncn2C)n1 | 0.3 | -5.1 | 23051* | 0.6
CCOc1ccc(C(=O)Nc2cccc(C(=O)O)c2C)cc1Cl | -0.9 | 1.0 | 2536 | -8.8
CCCOC(=O)Nc1nnc(CCC)s1 | 7.0 | 2.0 | 21272* | 10.0
COc1ccc(NC2=Nc3ccccc3N3C2=Nc2c(c(C)nn2-c2ccc(C)cc2)C3c2cccnc2)cc1 (stereo unspecified) | ? | 60.1* | 15892 | 43.9*
O=C(NCc1ccncc1)c1ccc(Br)cc1 | 1.3 | -1.1 | 22240* | 0.9
CCC1NC(=O)c2cc3ccccc3cc2-n2c1nc1ccc(F)cc1c2=O (stereo unspecified) | 0.1 | -1.4 | 3466 | -3.0
CCOC(=O)N1CCN(C(c2ccnc3ccccc23)c2nnnn2-c2ccc3c(c2)OCCO3)CC1 (stereo unspecified) | 0.9 | 2.5 | 5554 | 1.3
COc1ccc(/C=N/NC(=O)CNC(=O)c2ccncc2)cc1OC | -1.4 | 4.6 | 3701 | 6.6
Cc1noc(C)c1-c1ccc(C(=O)NCCN2CCOCC2)c2occc12 | -0.6 | -5.3 | 3634 | -4.5
N#CCCN1CCN(C2=NC(=O)C(=C3CCCCC3)S2)CC1 | 0.4 | -1.7 | 22432* | 0.3
Cc1cccc(Oc2cnn(C(C)(C)C)c(=O)c2Cl)c1 | -1.7 | -4.3 | 10209 | -12.9
Cc1occc1-c1nnc(SCC(=O)Nc2ccccc2-c2ccccc2)n1C | 0.6 | 1.7 | 4873 | 15.8
